Reference: the supplement of paper PMC12636033
± gives the standard deviation of the averaged measurements. In all, about 33,000 sequences were measured (“E-score (rank enrichment, -0.5 to 0.5)”: median about -0.0075, highest 2% from about 0.23 on). Shown is part of a subset that was picked to be rich in the highest values.

What follows are sequences tested on WT Max(13-93) synthetic (M65Nle) (assay: PBM 8-mer E-score (E-score (rank enrichment, -0.5 to 0.5)); higher = stronger preferential binding).
Procedure: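 Protein binding microarray (universal PBM chip covering all 10-mers in fixed probe flanks) with chemically synthesized human Max(13-93) bHLH-LZ analogs (not full-length Max) bearing noncanonical residues (hArg, Tha, Aib, Nle at 65) and aromatic Cys staples. Read-out per 8-mer (and its reverse complement): E-score (rank-based enrichment, -0.5 to 0.5) and Z-score of median probe intensity.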

Sequence | PBM 8-mer E-score
ACAGCATA | 0.00665 ± 0.081
AGTGTCAA | 0.122 ± 0.14
ACGTATTA | 0.165 ± 0.11
AAACACAC | 0.132 ± 0.011
AAATATAA | 0.24 ± 0.048
CCCCCGTC | -0.0979 ± 0.09
AGCACGCG | 0.258 ± 0.035
CATGCAGG | 0.0755 ± 0.026
TCATCACA | 0.116 ± 0.011
GCATGTAA | 0.239 ± 0.0044
CACCACTA | 0.129 ± 0.17
AGGTGGTG | 0.109 ± 0.09
CGACGTGC | -0.0266 ± 0.031
AAGAACAG | 0.137 ± 0.033
AGATGGCC | -0.092 ± 0.12
AGCTTCAA | 0.106 ± 0.021
AAGTGGTG | -0.0214 ± 0.11
ATGGTAAG | 0.12 ± 0.15
ACGCCCTC | 0.0691 ± 0.11
ATGTGTCA | 0.175 ± 0.069
ACATGCAG | 0.126 ± 0.044
CGTGTAAC | 0.276 ± 0.013
CACGTGCG | 0.48552 ± 0.00018
TATCAACA | 0.192 ± 0.053
GTCGAAAC | 0.079 ± 0.031
GTAAAACA | 0.142 ± 0.14

Sequence | PBM 8-mer E-score
CCGTGTGC | -0.0611 ± 0.063
CACATGAG | 0.0368 ± 0.07
CTGTATGA | 0.012 ± 0.079
ATCTAAGG | 0.00267 ± 0.011
CGATCCAG | -0.318 ± 0.024
CCAAAAAA | 0.171 ± 0.017
CTTACAAC | -0.0407 ± 0.16
GAGCGCTA | -0.0703 ± 0.047
AATAATCA | 0.125 ± 0.0096
AAATTGTT | 0.0622 ± 0.024
AGATTATG | -0.178 ± 0.043
AAGCATGC | 0.312 ± 0.066
ACATCGCC | 0.0533 ± 0.012
TACGTATA | 0.094 ± 0.091
GAAAGCCA | -0.0183 ± 0.048
CATCTTTA | -0.0556 ± 0.15
AACTCCGG | -0.0587 ± 0.069
AATAACAG | 0.17 ± 0.06
AATGTATC | 0.168 ± 0.036
AATATAAA | 0.26 ± 0.1
ACCAGACA | -0.0218 ± 0.036
CAAGAATA | 0.13 ± 0.035
ATATTACG | 0.241 ± 0.0048
ACAGCGTC | 0.0682 ± 0.028
CGGCAGAC | -0.218 ± 0.039
ATAGAGTC | -0.13 ± 0.093

Sequence | PBM 8-mer E-score
AGGTGCAT | 0.139 ± 0.0098
ATGACAAT | 0.264 ± 0.018
CAACTACG | -0.0136 ± 0.15
CTGGTCCA | -0.128 ± 0.094
CTATTATA | 0.0186 ± 0.0034
CATATTAA | 0.306 ± 0.014
CAACATAC | 0.112 ± 0.046
CAACGTGG | 0.172 ± 0.03
ATTGCTTA | 0.0363 ± 0.041
TAAATACA | 0.248 ± 0.0097
ACCATTCA | 0.233 ± 0.0053
CCGTGGTA | -0.0399 ± 0.0038
ATAAAACA | 0.24 ± 0.0041
CCGTGGGA | -0.15 ± 0.023
ATCAAGCA | 0.113 ± 0.0099
CGAGCTCC | 0.00928 ± 0.0055
ATGTATTA | 0.225 ± 0.086
GTACTAAA | 0.0526 ± 0.051
AACGTGTA | 0.26 ± 0.0055
AATCAACA | 0.283 ± 0.051
AACGTGAC | 0.205 ± 0.016
GATATTAC | 0.237 ± 0.02
ATAAATAG | 0.18 ± 0.017
AACACATT | 0.13 ± 0.017
ACGTGGGA | 0.302 ± 0.039
TACATACA | 0.275 ± 0.015

Sequence | PBM 8-mer E-score
ACACATGC | 0.23 ± 0.089
CTGTGAAA | 0.00343 ± 0.13
ACGCACAA | 0.0902 ± 0.052
CATTGGCA | -0.0219 ± 0.039
CGTCGGGA | -0.106 ± 0.096
CGGGTCAA | -0.125 ± 0.03
AGCGACAT | 0.113 ± 0.056
ATACCACA | 0.159 ± 0.0088
CGATGCCC | -0.19 ± 0.045
CAGCGTAG | 0.0168 ± 0.0028
CGTGGAAG | 0.176 ± 0.0075
AACGTGCC | 0.0848 ± 0.0026
CCTACTAA | -0.0419 ± 0.0019
ACGTGTCG | 0.339 ± 0.0083
AATAATGA | 0.259 ± 0.073
AATATGTC | 0.0761 ± 0.1
ACACGTGC | 0.4859 ± 0.0013
TATGTGAA | 0.254 ± 0.13
CGGCAATC | -0.205 ± 0.029
ATCGGTTG | -0.0382 ± 0.099
ACTCTGAA | -0.0606 ± 0.013
GCGTGTCA | 0.223 ± 0.019
TAATAACA | 0.131 ± 0.0072
ATTCAACC | -0.0085 ± 0.021
GATGTGAA | 0.15 ± 0.0086
AGACTGGC | -0.174 ± 0.07

Sequence | PBM 8-mer E-score
CACATACA | 0.00143 ± 0.16
ACATGATC | 0.241 ± 0.024
AAGTGTTG | 0.2 ± 0.0011
CGTGAGCA | -0.0547 ± 0.079
AGGGCACT | -0.053 ± 0.033
AGACTTAC | 0.0412 ± 0.036
AAGAGATC | -0.149 ± 0.086
CTGGGTAC | -0.201 ± 0.15
ACGTGGAT | 0.383 ± 0.044
ATCACGTC | 0.167 ± 0.0029
CGTGGCGA | 0.015 ± 0.0011
ACAGAACG | -0.0169 ± 0.0023
GCACGTAC | 0.0338 ± 0.094
GGACGTGA | -0.0819 ± 0.01
CACATACG | 0.0417 ± 0.11
ATACGTGA | -0.00216 ± 0.0077
TAAAAAAA | 0.123 ± 0.0092
AAATGTAA | 0.0766 ± 0.017
AGATGGTG | 0.00749 ± 0.089
ACGCGTAT | 0.108 ± 0.0066
TCCGGACA | -0.0731 ± 0.033
CTGCGAAC | -0.0246 ± 0.099
AGTTTAAA | 0.164 ± 0.0074
GTGTATTA | 0.247 ± 0.035
AACCATGG | 0.0463 ± 0.13
TGCCGCAA | 0.106 ± 0.083

Sequence | PBM 8-mer E-score
CGTGCCGC | 0.0425 ± 0.15
ACATTGTG | 0.26 ± 0.054
ATATATCA | 0.19 ± 0.073
CCGCTTAG | -0.158 ± 0.088
ACATGGTC | 0.319 ± 0.016
CCGCACTC | -0.0409 ± 0.033
TAAAATGA | 0.153 ± 0.019
CCCGTGCG | 0.00827 ± 0.054
AGGACGGC | -0.0864 ± 0.17
TATAAAAA | 0.258 ± 0.13
AAGGTGCT | 0.0391 ± 0.026
CCATGTGC | 0.389 ± 0.0074
AGAGAGCG | -0.102 ± 0.039
AAACAGTC | -0.0664 ± 0.047
ACGTGCTG | 0.212 ± 0.025
CGTGCCCA | -0.00988 ± 0.079
ACGTGGCA | 0.33 ± 0.0069
CCGTGCCC | -0.132 ± 0.18
ACGTGAAC | 0.0244 ± 0.025
GACCCCGC | -0.0133 ± 0.0045
AACAGTGG | -0.0694 ± 0.089
CCGTGACC | -0.23 ± 0.064
ATTTAAAC | 0.263 ± 0.046
CAAAACCA | 0.0992 ± 0.086
TCTACAAA | 0.0553 ± 0.18
GTAGTGAC | -0.0549 ± 0.095

Sequence | PBM 8-mer E-score
CAAAATGC | 0.0988 ± 0.086
ACGTAAAA | 0.0973 ± 0.0094
CTAACTAC | -0.0993 ± 0.059
ATATACCA | 0.153 ± 0.019
CTATGTGA | 0.0181 ± 0.018
CGTGTGTA | 0.24 ± 0.067
GCAAAGGA | 0.00898 ± 0.011
ATATTAGC | 0.124 ± 0.022
ACGTGACC | 0.298 ± 0.018
AATCCGAT | -0.0748 ± 0.11
CACGCGTG | 0.349 ± 0.015
AAAGGCAA | 0.225 ± 0.019
ACCCAGAG | -0.0559 ± 0.026
ACACTTAT | 0.0681 ± 0.02
GACATAAC | 0.17 ± 0.0081
CCACGTGC | 0.488 ± 0.0054
AGTTATAA | 0.132 ± 0.08
ATATATAA | 0.246 ± 0.086
ACCGTTGA | -0.15 ± 0.014
AAATATAG | 0.238 ± 0.099
